Assay results as given in the supplement of paper PMC10849652.
Of roughly 8,800 targets only a part is listed; those with a hit were picked by preference. About 0.5% of all pairs of compound and target were hits. A number with no mark means an inactive call.

compound: Cc1ccc(-n2nc(C(C)(C)C)cc2NC(=O)Nc2ccc(OCCN3CCOCC3)c3ccccc23)cc1 [doramapimod]; assay: log2 fold change, soluble protein after heating vs DMSO (PISA); higher = thermal stabilisation; K562 lysate, 10 uM; active = over 0.2 and 3.5 SD of the protein, either way, in both replicates (recomputed)
Summary of the method: (§1)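 A 30 min treatment with 10 μM compound was applied to crude K562 extract at 1 mg/mL protein in PBS pH 7.4 with 1 mM MgCl2. Heating for 3 min spanned 48°C-58°C, after which aliquots were pooled, adjusted to 0.5% NP-40 at 4°C and spun at 21,000xg for 90 min. TMTpro 16plex LC-MS/MS of the supernatant, with channel sums equalised, gave values recorded as log-two fold change in thermal stability against solvent controls, from duplicates.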

Sequence of UniProt Q9BZ23 (Q9BZ23 whole entry, looked up): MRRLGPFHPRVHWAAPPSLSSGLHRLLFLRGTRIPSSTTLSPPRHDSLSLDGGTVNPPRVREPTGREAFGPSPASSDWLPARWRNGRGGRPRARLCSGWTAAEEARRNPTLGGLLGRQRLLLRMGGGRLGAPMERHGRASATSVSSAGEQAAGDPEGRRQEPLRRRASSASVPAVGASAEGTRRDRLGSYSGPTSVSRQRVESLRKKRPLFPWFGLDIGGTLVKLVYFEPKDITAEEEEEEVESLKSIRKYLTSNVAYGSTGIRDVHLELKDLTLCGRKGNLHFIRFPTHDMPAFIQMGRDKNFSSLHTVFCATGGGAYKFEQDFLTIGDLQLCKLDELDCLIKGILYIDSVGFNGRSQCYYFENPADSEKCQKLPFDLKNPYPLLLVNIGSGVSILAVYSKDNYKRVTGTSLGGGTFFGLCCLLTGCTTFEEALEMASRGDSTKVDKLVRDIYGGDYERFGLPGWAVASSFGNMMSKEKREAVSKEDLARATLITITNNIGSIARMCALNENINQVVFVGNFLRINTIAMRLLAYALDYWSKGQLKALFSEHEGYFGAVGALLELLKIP
Sequence of UniProt O60313 (O60313 whole entry, looked up): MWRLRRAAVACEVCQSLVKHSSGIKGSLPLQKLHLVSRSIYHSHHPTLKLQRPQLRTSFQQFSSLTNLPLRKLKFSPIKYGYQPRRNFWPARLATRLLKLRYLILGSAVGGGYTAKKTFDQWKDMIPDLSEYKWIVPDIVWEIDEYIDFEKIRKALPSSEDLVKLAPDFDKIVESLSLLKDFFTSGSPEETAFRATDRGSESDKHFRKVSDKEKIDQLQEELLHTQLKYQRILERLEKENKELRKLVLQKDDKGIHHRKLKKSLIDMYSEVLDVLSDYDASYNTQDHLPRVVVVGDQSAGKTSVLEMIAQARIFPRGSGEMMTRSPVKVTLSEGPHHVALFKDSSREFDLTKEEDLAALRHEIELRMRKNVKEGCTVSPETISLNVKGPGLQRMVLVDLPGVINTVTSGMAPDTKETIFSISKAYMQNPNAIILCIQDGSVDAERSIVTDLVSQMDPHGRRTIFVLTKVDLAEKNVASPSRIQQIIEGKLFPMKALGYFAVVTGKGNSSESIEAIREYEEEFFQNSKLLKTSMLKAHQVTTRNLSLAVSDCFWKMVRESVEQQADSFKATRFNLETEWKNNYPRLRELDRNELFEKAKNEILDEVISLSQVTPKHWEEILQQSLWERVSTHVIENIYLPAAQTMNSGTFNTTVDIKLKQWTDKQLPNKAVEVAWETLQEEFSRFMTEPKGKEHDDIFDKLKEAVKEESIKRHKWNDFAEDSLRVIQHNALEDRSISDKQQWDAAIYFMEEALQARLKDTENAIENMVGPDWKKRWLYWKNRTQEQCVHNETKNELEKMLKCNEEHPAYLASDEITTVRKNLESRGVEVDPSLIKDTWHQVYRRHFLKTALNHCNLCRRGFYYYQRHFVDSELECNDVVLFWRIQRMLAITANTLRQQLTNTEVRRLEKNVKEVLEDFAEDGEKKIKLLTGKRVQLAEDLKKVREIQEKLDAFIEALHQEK
Sequence of UniProt Q9BTC8 (Q9BTC8 whole entry, looked up): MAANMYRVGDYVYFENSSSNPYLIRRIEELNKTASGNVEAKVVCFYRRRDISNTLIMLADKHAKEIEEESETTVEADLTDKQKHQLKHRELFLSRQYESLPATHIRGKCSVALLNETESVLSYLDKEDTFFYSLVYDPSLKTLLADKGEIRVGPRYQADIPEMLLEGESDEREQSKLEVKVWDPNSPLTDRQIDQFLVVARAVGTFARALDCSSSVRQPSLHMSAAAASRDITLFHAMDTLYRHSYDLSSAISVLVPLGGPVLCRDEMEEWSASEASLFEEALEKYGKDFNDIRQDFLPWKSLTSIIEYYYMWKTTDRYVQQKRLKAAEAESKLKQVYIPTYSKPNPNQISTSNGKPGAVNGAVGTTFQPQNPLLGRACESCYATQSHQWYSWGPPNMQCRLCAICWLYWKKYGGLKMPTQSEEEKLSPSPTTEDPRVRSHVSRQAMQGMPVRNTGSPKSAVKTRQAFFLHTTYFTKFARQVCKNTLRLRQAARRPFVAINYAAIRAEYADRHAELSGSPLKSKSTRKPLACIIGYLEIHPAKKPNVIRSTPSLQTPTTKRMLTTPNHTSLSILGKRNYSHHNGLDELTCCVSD
Sequence of UniProt O94776 (O94776 whole entry, looked up): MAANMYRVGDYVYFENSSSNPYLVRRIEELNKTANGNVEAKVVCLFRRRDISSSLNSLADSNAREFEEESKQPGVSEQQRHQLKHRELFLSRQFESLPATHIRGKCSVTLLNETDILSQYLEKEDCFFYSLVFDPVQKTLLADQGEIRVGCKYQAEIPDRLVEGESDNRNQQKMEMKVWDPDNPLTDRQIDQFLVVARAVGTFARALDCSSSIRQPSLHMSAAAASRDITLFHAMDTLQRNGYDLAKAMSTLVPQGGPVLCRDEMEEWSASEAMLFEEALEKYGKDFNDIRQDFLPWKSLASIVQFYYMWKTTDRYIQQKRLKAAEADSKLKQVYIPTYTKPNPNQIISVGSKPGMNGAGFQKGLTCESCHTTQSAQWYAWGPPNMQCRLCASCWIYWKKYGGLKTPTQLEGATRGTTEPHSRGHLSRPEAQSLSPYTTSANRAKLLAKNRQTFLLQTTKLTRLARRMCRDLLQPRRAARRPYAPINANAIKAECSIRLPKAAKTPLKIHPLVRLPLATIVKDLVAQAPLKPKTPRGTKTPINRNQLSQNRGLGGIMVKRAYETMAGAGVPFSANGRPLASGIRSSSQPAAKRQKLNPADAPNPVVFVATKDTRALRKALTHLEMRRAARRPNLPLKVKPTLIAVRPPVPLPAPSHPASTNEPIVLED
Sequence of UniProt P04181 (P04181 whole entry, looked up): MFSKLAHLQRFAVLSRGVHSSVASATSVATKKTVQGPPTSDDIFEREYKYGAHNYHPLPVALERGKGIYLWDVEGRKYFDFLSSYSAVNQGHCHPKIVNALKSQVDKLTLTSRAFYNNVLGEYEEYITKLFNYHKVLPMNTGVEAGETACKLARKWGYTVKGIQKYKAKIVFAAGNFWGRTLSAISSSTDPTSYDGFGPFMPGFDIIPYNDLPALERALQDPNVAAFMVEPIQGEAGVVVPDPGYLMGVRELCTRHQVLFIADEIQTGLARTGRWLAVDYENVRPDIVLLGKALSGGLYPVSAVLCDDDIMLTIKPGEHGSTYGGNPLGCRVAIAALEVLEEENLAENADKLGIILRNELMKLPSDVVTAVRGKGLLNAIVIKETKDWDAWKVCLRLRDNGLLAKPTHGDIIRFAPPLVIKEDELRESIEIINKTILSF
Sequence of UniProt Q6N063 (Q6N063 whole entry, looked up): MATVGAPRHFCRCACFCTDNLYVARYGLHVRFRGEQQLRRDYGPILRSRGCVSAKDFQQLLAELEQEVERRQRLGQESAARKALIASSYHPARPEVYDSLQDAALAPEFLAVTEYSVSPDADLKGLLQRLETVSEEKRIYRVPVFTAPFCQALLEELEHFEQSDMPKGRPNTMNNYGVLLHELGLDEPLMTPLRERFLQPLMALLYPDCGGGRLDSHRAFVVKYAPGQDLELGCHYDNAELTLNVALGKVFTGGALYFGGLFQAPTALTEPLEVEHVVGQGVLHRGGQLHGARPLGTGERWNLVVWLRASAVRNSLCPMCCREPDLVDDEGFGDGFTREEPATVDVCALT
Sequence of UniProt Q9Y639 (Q9Y639 whole entry, looked up): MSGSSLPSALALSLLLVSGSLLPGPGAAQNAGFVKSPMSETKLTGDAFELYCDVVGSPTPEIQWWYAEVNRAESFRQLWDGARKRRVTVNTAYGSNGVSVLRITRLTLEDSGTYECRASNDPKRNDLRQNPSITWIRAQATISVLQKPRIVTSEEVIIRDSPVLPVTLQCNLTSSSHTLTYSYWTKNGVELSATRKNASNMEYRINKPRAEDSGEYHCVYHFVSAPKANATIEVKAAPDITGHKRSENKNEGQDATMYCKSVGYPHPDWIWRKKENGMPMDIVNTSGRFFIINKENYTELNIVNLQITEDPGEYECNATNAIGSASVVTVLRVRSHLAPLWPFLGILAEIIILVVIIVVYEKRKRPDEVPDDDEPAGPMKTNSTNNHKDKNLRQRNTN

OGFOD2 (UniProt Q6N063) and MTA2 (UniProt O94776) are within 0.2 log units of each other in log2 fold change: -0.013 for the first, 0.031 for the second.

NDC1 (UniProt Q9BTX1) and OLA1 (UniProt Q9NTK5) are within 0.2 log units of each other in log2 fold change: -0.001 for the first, 0.018 for the second.

OCRL (UniProt Q01968) and NCAPG2 (UniProt Q86XI2) are within 0.2 log units of each other in log2 fold change: 0.033 for the first, 0.062 for the second.

NUP133 (UniProt Q8WUM0) and NCKAP1L (UniProt P55160) are within 0.2 log units of each other in log2 fold change: 0.061 for the first, -0.011 for the second.

MRPL53 (UniProt Q96EL3) and MRPS12 (UniProt O15235) are within 0.2 log units of each other in log2 fold change: 0.009 for the first, 0.03 for the second.

NDUFS1 isoform 2 (UniProt P28331) and NCOR2 (UniProt C9J0Q5) are within 0.2 log units of each other in log2 fold change: 0.024 for the first, -0.052 for the second.

NUP205 (UniProt Q92621) and MTOR (UniProt P42345) are within 0.2 log units of each other in log2 fold change: 0.043 for the first, 0.055 for the second.

NF1 (UniProt P21359) and ORC5 (UniProt O43913) are within 0.2 log units of each other in log2 fold change: -0.009 for the first, 0.027 for the second.

OSBP2 (UniProt Q969R2) and PANK2 (UniProt Q9BZ23) are within 0.2 log units of each other in log2 fold change: 0.018 for the first, -0.008 for the second.

MYCBP2 (UniProt O75592) and NPTN (UniProt Q9Y639) are within 0.2 log units of each other in log2 fold change: 0.016 for the first, 0.056 for the second.

NNT (UniProt Q13423) and OAT (UniProt P04181) are within 0.2 log units of each other in log2 fold change: 0.011 for the first, -0.029 for the second.

MTHFD1, A0A384N5Y3 and NIPBL (UniProt Q6KC79) are within 0.2 log units of each other in log2 fold change: 0.043 for the first, 0.033 for the second.

NBEAL2 (UniProt Q6ZNJ1) and N4BP2 (UniProt Q86UW6) are within 0.2 log units of each other in log2 fold change: 0.008 for the first, -0.015 for the second.

NFKBIE (UniProt O00221) and MTA3 (UniProt Q9BTC8) are within 0.2 log units of each other in log2 fold change: 0.031 for the first, 0.002 for the second.

NFATC4 isoform 2 (UniProt Q14934) and NAA35 (UniProt Q5VZE5) are within 0.2 log units of each other in log2 fold change: 0.026 for the first, 0.031 for the second.

OPA1 isoform 2 (UniProt O60313) and NAA30 (UniProt Q147X3) are within 0.2 log units of each other in log2 fold change: 0.023 for the first, -0.028 for the second.

MYO1C (UniProt O00159) and NUF2 (UniProt Q9BZD4) are within 0.2 log units of each other in log2 fold change: 0.065 for the first, 0.008 for the second.

For NCAPH (UniProt Q15003), the log2 fold change was 0.036.

compound: Cc1ccc(NC(=O)c2ccc(CN3CC[C@H](N(C)C)C3)c(C(F)(F)F)c2)cc1Nc1nccc(-c2cncnc2)n1 [bafetinib]; assay: as above
Summary of the method: as §1

OGFOD2 (UniProt Q6N063) and MTA2 (UniProt O94776) are within 0.2 log units of each other in log2 fold change: -0.09 for the first, -0.009 for the second.

NDC1 (UniProt Q9BTX1) and OLA1 (UniProt Q9NTK5) are within 0.2 log units of each other in log2 fold change: -0.066 for the first, 0.024 for the second.

OCRL (UniProt Q01968) and NCAPG2 (UniProt Q86XI2) are within 0.2 log units of each other in log2 fold change: 0.001 for the first, -0.074 for the second.

First: NUP133 (UniProt Q8WUM0)
Second: NCKAP1L (UniProt P55160)
The log2 fold change of the first is higher: -0.074 for the first, -0.324 for the second.

MRPL53 (UniProt Q96EL3) and MRPS12 (UniProt O15235) are within 0.2 log units of each other in log2 fold change: 0.005 for the first, 0.036 for the second.

NDUFS1 isoform 2 (UniProt P28331) and NCOR2 (UniProt C9J0Q5) are within 0.2 log units of each other in log2 fold change: -0.013 for the first, 0.079 for the second.

NUP205 (UniProt Q92621) and MTOR (UniProt P42345) are within 0.2 log units of each other in log2 fold change: -0.089 for the first, -0.015 for the second.

NF1 (UniProt P21359) and ORC5 (UniProt O43913) are within 0.2 log units of each other in log2 fold change: -0.041 for the first, -0.069 for the second.

OSBP2 (UniProt Q969R2) and PANK2 (UniProt Q9BZ23) are within 0.2 log units of each other in log2 fold change: -0.037 for the first, -0.029 for the second.

MYCBP2 (UniProt O75592) and NPTN (UniProt Q9Y639) are within 0.2 log units of each other in log2 fold change: -0.004 for the first, -0.029 for the second.

NNT (UniProt Q13423) and OAT (UniProt P04181) are within 0.2 log units of each other in log2 fold change: -0.006 for the first, 0 for the second.

MTHFD1, A0A384N5Y3 and NIPBL (UniProt Q6KC79) are within 0.2 log units of each other in log2 fold change: -0.041 for the first, 0.001 for the second.

NBEAL2 (UniProt Q6ZNJ1) and N4BP2 (UniProt Q86UW6) are within 0.2 log units of each other in log2 fold change: -0.056 for the first, -0.038 for the second.

NFKBIE (UniProt O00221) and MTA3 (UniProt Q9BTC8) are within 0.2 log units of each other in log2 fold change: 0.012 for the first, -0.048 for the second.

First: NFATC4 isoform 2 (UniProt Q14934)
Sequence of UniProt Q14934 (Q14934 whole entry, looked up): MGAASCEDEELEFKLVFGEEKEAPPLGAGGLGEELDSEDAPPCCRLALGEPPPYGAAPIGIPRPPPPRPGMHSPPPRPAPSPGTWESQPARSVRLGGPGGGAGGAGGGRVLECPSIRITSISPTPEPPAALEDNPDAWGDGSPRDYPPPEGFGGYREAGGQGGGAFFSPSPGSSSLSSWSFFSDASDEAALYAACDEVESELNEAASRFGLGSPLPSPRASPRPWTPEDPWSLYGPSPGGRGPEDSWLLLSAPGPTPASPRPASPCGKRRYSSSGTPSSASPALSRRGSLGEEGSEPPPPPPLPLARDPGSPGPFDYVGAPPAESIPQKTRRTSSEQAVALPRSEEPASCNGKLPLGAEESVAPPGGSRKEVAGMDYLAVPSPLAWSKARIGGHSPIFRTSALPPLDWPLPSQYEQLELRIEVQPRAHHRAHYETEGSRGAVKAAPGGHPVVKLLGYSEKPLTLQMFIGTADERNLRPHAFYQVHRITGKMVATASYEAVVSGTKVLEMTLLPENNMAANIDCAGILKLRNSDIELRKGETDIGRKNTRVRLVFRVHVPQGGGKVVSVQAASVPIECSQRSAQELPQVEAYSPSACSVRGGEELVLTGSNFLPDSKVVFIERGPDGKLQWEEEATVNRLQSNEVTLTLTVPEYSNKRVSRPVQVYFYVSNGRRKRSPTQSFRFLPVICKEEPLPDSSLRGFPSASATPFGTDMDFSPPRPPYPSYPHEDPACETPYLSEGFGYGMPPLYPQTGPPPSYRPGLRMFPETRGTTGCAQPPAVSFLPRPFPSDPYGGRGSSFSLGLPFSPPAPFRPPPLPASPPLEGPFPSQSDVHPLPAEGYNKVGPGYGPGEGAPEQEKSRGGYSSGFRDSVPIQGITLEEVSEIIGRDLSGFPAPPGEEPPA
Second: NAA35 (UniProt Q5VZE5)
The log2 fold change of the first is lower: -0.305 for the first, -0.057 for the second.

OPA1 isoform 2 (UniProt O60313) and NAA30 (UniProt Q147X3) are within 0.2 log units of each other in log2 fold change: -0.073 for the first, 0.042 for the second.

MYO1C (UniProt O00159) and NUF2 (UniProt Q9BZD4) are within 0.2 log units of each other in log2 fold change: 0.068 for the first, -0.087 for the second.

NCAPH (UniProt Q15003) was tested, and the log2 fold change was -0.013.

compound: Cc1cccc(CC(=O)N2CCc3c2ccc(-c2cn(C)c4ncnc(N)c24)c3F)n1; assay: as above
Summary of the method: as §1

OGFOD2 (UniProt Q6N063) and MTA2 (UniProt O94776) are within 0.2 log units of each other in log2 fold change: 0.032 for the first, 0.021 for the second.

OLA1 (UniProt Q9NTK5) and OCRL (UniProt Q01968) are within 0.2 log units of each other in log2 fold change: 0.052 for the first, 0.047 for the second.

NCAPG2 (UniProt Q86XI2) and NUP133 (UniProt Q8WUM0) are within 0.2 log units of each other in log2 fold change: 0.143 for the first, 0.218 for the second.

NCKAP1L (UniProt P55160) and MRPL53 (UniProt Q96EL3) are within 0.2 log units of each other in log2 fold change: 0.017 for the first, 0.012 for the second.

MRPS12 (UniProt O15235) and NDUFS1 isoform 2 (UniProt P28331) are within 0.2 log units of each other in log2 fold change: -0.003 for the first, -0.006 for the second.

NCOR2 (UniProt C9J0Q5) and NUP205 (UniProt Q92621) are within 0.2 log units of each other in log2 fold change: -0.07 for the first, 0.031 for the second.

MTOR (UniProt P42345) and NF1 (UniProt P21359) are within 0.2 log units of each other in log2 fold change: 0.053 for the first, 0.049 for the second.

ORC5 (UniProt O43913) and OSBP2 (UniProt Q969R2) are within 0.2 log units of each other in log2 fold change: 0.045 for the first, 0.23 for the second.

PANK2 (UniProt Q9BZ23) and MYCBP2 (UniProt O75592) are within 0.2 log units of each other in log2 fold change: 0.095 for the first, 0.114 for the second.

NPTN (UniProt Q9Y639) and NNT (UniProt Q13423) are within 0.2 log units of each other in log2 fold change: 0.011 for the first, 0.003 for the second.

OAT (UniProt P04181) and MTHFD1, A0A384N5Y3 are within 0.2 log units of each other in log2 fold change: 0.044 for the first, -0.025 for the second.

NIPBL (UniProt Q6KC79) and NBEAL2 (UniProt Q6ZNJ1) are within 0.2 log units of each other in log2 fold change: 0.016 for the first, 0.072 for the second.

N4BP2 (UniProt Q86UW6) and NFKBIE (UniProt O00221) are within 0.2 log units of each other in log2 fold change: 0.149 for the first, 0.096 for the second.

MTA3 (UniProt Q9BTC8) and NFATC4 isoform 2 (UniProt Q14934) are within 0.2 log units of each other in log2 fold change: 0.051 for the first, 0.192 for the second.

NAA35 (UniProt Q5VZE5) and OPA1 isoform 2 (UniProt O60313) are within 0.2 log units of each other in log2 fold change: -0.022 for the first, 0.048 for the second.

NAA30 (UniProt Q147X3) and MYO1C (UniProt O00159) are within 0.2 log units of each other in log2 fold change: 0.06 for the first, -0.023 for the second.

NUF2 (UniProt Q9BZD4) and NCAPH (UniProt Q15003) are within 0.2 log units of each other in log2 fold change: 0.053 for the first, 0.028 for the second.

With NDC1 (UniProt Q9BTX1) the log2 fold change was 0.296 (active).
